# Bioassay records as filed in PubChem BioAssay.
# In the library only some 2.7% were active in any assay of this set; here they are far more common.
# EWS-Fli inh = EWS/Fli-driven NR0B1 reporter inhibitors, primary screen, A673 cells, NR0B1 luciferase, luminescence, MLPCN library; viability-normalised; actives 0.67% (n = 350,000); inhibition, % at 12.6 µM;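 active = mean inhibition of at least 50% after viability correction, with every replicate also passing that limit; inconclusive = mean reaches 50% but only one of two replicates passes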;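 note: firefly luciferase signal divided by Alamar Blue viability fluorescence both relative to DMSO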
# GSIS activator = GLuc luminescence reporter in INS-1E cells, primary screen for activators of glucose-dependent secretion of insulin; INS-1E GLuc reporter insulin secretion, 2-3 h; activation, % at 16.6 µM; actives 0.61% (n = 370,000); AID 743287, 2014;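 active = lowest replicate activation of at least 40%, so every replicate reaches that level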;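 note: 0% = median of neutral control wells and 100% = median of IBMX positive control wells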
# CFTR F508del cor = F508del CFTR correction, initial screen, CFBE line, single point; CFBE cells, YFP halide quenching; stimulated with forskolin plus potentiator P3; % fluorescence drop versus neutral controls; activity (quench increase), % at 7.58 µM; actives 0.36% (n = 350,000); AID 720511, 2013;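 active = mean added fluorescence quench of at least 8% versus neutral control, with both replicates also reaching 8%; inconclusive = only one of the mean or replicate conditions met; inactive = mean below 8% and not both replicates reaching 8%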;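 note: cells transiently co-express mutant CFTR-F508del with the halide-sensitive YFP; corrector assay measuring rescue of mutant channel to the surface after 24 h compound exposure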
# PAX8 inh HTS = inhibitors of PAX8-driven TPO luciferase reporter, primary screen, RMG-I cells, single concentration; actives 1.2% (n = 360,000); SteadyGlo, 24 h; AID 652154, 2013; inhibition, % at 12.6 µM;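 active = mean replicate inhibition at least 60% with every replicate also reaching 60%; inconclusive = only one of the two criteria is met; inactive = mean below 60% and not all replicates reaching 60%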;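 note: luciferase light reporting Pax8 driven TPO promoter activity; plate controls were median of neutral control wells for no effect and mitoxantrone controls for full effect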
# HIV Env fusion = inhibitors of HIV-1 Env-driven cell-cell fusion, primary screen, HeLa-JRFL effector, CEM21 target cells, luciferase; inhibition, % at 12.3 µM; actives 1.1% (n = 360,000);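 active = mean replicate inhibition score of at least 50 and every replicate individually at or above 50; inconclusive = only one of the two criteria met; inactive = mean below 50 and not all replicates reaching 50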;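 note: 0% = plate neutral controls and 100% = maraviroc near 300 nM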
# PGC1a acetyl inh = inhibitors of PGC1a acetylation signal, primary screen, cell-based, U2OS, AlphaScreen, inhibitor mode; AlphaScreen anti-acetyl-lysine; with virally co-expressed GCN5 acetyltransferase; inhibition, % at 15.6 µM; actives 0.17% (n = 350,000);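 active = every replicate shows inhibition of at least 40%; inconclusive = mean inhibition at least 40% but some replicate below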;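 note: 0% = neutral control wells and 100% = positive control wells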
# An asterisk follows results filed as active; i = inactive; ? = inconclusive; . = no result given; ! = a repeat was not active; [ ] = dose if it differs, or a comment.
SMILES,EWS-Fli inh,GSIS activator,CFTR F508del cor,PAX8 inh HTS,HIV Env fusion,PGC1a acetyl inh
CCOc1ccc(N/C=C/C(=O)c2ccccc2)c([N+](=O)[O-])c1,60*,-6,-1,-26,-235,.
CCc1cnc(N2[C@H](C#N)[C@H](c3ccc(C#CCC4CCCC4)cc3)[C@@H]2CO)s1,-16,-21,-18,21,0[16.7 µM],-20
CN(C)C(=O)C(CCN1CCC(O)(c2ccc(Cl)cc2)CC1)(c1ccccc1)c1ccccc1,16,-21,11*,10,i,-18
CCCC#Cc1ccc2c(c1)O[C@H](CN(C)C(=O)C1CC1)[C@H](C)CN([C@H](C)CO)S2(=O)=O,14,-12,-4,.,7[16.7 µM],-19
Cc1ccccc1NC(=O)COC(=O)c1ccc(S(C)(=O)=O)c([N+](=O)[O-])c1,10,5,-1,?,18,.
COc1ccc(C2C(O)C(c3c[nH]c4ccccc34)=NN2C(=O)CCl)cc1 (configuration not stated),62*,-5,3,117*,-72,.
COc1ccccc1/C=C1\SC(=S)N(CC(=O)Nc2nnc(C)s2)C1=O,60*,12,.,0,50,.
CNc1ccc(/C=C2\COc3ccccc3C2=O)cc1[N+](=O)[O-],.,.,.,.,.,2
CC(C)NC(=O)Nc1ccc2c(c1)C(=O)N([C@@H](C)CO)C[C@@H](C)[C@H](CN(C)C(=O)Nc1ccc(C(F)(F)F)cc1)OCCCC[C@H](C)O2,4,-11,4,16,19[16.7 µM],8
C[C@H]1CCCCO[C@H](CN(C)C(=O)NC2CCCCC2)[C@@H](C)CN([C@@H](C)CO)C(=O)c2cc(NC(=O)Nc3ccccc3)ccc2O1,16,2,-1,29,56*[16.7 µM],14
CN(C)c1ccc(C=c2c3ccccc3n3c2cc(-c2ccccc2)[n+]3C)cc1,-10,.,-9,95*,-36,.
C[C@@H]1CN([C@@H](C)CO)C(=O)c2cc(NC(=O)Nc3ccc(F)cc3)ccc2O[C@@H](C)CCCCO[C@H]1CN(C)Cc1ccc2c(c1)OCO2,8,-19,0,3,18[16.7 µM],-7
CCOC(=O)C1CCCN(c2nc3ccccc3nc2NS(=O)(=O)c2ccc(C)cc2)C1 (configuration not stated),0,-22,21*,0,-18,2
CCc1ccc(OCC(=O)NC(=S)Nc2ccc(C(C)=O)cc2)c(Br)c1,8,8,1,.,.,-1
CCCN(C)C[C@H]1Oc2ncc(-c3cccnc3)cc2C(=O)N([C@@H](C)CO)C[C@H]1C,-12,17,-3,.,-6[16.7 µM],2
Cc1onc(-c2c(F)cccc2Cl)c1C(=O)Nc1sc2c(c1C(N)=O)CCC2,.,-5,.,.,62*,-17
CCNC(=O)C1(C)CCN(C(=O)c2ccccc2F)C1 (configuration not stated),2,0,2,96*,-10,0
CC(=O)c1ccc(N(C(=O)Cc2c[nH]c3ccccc23)C(C(=O)NC2CCCCC2)c2cccs2)cc1 (configuration not stated),.,.,.,-13,-52,.
Cc1cccc(/C=C2/Sc3ccc(C(=O)NCCN4CCCC4)cc3NC2=O)c1,.,-6,2,11,0,-10
C[C@H](CO)N1C[C@H](C)[C@H](CN(C)Cc2ccc(C(=O)Nc3ccccc3N)cc2)Oc2c(NS(=O)(=O)c3cn(C)cn3)cccc2C1=O,32,5,-1,1,.,-2
COc1cc(C(=O)Nc2cc(C(F)(F)F)ccc2N2CCOCC2)ccc1OCC(=O)N1CCOCC1,2,50*,1,0,.,.
O=C(c1ccccc1)c1cc([N+](=O)[O-])ccc1N1CCOCC1,.,25,.,43,13,0
